Assay results taken from PubChem BioAssay AID488835 (Broad Institute, 2010).
The campaign covered roughly 1,400 compounds. About 140 (10%) were called active.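 How the source made its calls: active means Half-maximal inhibitory dose from the fit at or below ten times the top valid tested dose; inconclusive means Invalid fit, or flat curve showing 30 to 70% inhibition; inactive means the rest.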 A selection follows. Results with a measured potency or affinity are listed apart.

Target: Lysine-specific demethylase 4C (Homo sapiens) (UniProt Q9H3R0)
Assay: GASC-1 (JMJD2C) histone demethylase inhibitors, dose response, biochemical, DELFIA europium, cherry-picked samples (AID 488835);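 further: signal is the H3K9me2 demethylation product detected by a dimethyl-specific antibody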
Settings: GST-JMJD2C(1-420), H3K9me3 demethylation; series mostly up to 6 µM; activity change, negative = inhibition: at the top concentration

Lysine-specific demethylase 4C (Homo sapiens), sequence (Q9H3R0 1-420 limits assumed): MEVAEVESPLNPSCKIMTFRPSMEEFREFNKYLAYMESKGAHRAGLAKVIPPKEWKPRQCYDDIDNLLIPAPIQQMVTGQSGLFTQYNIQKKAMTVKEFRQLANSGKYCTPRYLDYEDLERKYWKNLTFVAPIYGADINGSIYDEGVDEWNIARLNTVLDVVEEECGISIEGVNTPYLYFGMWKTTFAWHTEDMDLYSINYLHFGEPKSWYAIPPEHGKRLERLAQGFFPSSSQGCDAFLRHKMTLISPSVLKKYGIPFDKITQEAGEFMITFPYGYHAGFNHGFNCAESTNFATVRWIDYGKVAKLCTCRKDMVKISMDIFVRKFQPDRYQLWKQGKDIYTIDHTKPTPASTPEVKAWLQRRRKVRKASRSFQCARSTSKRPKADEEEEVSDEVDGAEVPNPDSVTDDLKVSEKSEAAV

Activity change, negative = inhibition, inactive:
CCC(C)(C)NC(=O)C(c1cccn1C)N(Cc1ccc(OC)cc1)C(=O)Cn1nnc2ccccc21 (stereo not drawn) 1.52%
O=C(Oc1cccc(NC(=O)c2ccco2)c1)c1cccc(S(=O)(=O)N2CCCC2)c1 0.126%
Cc1cc(-n2c(SCC(=O)NCc3cccs3)nc3n[nH]c(C)c3c2=N)ccc1Cl 4.17%
O=c1[nH]c(S)nc2sc3c(c12)CCCC3 -1.73%
CCOC(=O)C1=C(C)NC2=C(C(=O)CCC2)C1c1coc2ccccc2c1=O (stereo not drawn) 2%
COc1ccc(CCNC(=O)c2ccccc2Cl)cc1OC 3.52%
CCOc1cc(CN2CCN(CCc3ccccc3)C(CCO)C2)ccc1OC (stereo not drawn) 4.52%
CCc1ccc(NC(=O)N(CCN2CCOCC2)C2CCN(C(C)=O)CC2)cc1 3.77%
Cc1nnc(SCc2nnc(-c3ccccc3)o2)n(N)c1=O -1.28%
COc1ccc(NC(NC(=O)c2cccnc2)C(Cl)(Cl)Cl)cc1 (stereo not drawn) 0.574%
CCCC(=O)Nc1nn(C)c2nc3c(C)cccc3cc12 -4.26%
O=C(COc1ccc(NC(=O)c2ccccc2)cc1)c1ccccc1 2.44%
C[C@@H]1CC[C@]2(C(=O)O[C@@H]3O[C@H](CO)[C@@H](O)[C@H](O)[C@H]3O)CC[C@]3(C)C(=CCC4[C@@]5(C)C[C@@H](O)[C@H](O)[C@@](C)(C(=O)O[C@@H]6[C@H](O)C[C@@]7(C)C(CC[C@]8(C)C7CC=C7[C@H]9[C@](C(=O)O[C@@H]%10O[C@H](CO)[C@@H](O)[C@H](O)[C@H]%10O)(CC[C@@H](C)[C@@]9(C)O)CC[C@]78C)[C@@]6(CO)C(=O)O)C5CC[C@]43C)[C@@H]2[C@]1(C)O (stereo partly drawn) 8%
Cc1cccc(C(=O)NCC(c2ccco2)N2CCc3ccccc32)c1 (stereo not drawn) 4.14%
COc1ccc(Nc2ncnc3sc(-c4ccccc4)cc23)cc1OC 0.937%
COc1ccccc1Cc1nnc(NC(=O)C2CCN(C(=O)c3ccco3)CC2)s1 3.52%
CCN(C[C@H]1N[C@@](C)(C(=O)OC)[C@H]2C(=O)N(C)C(=O)[C@@H]12)C(=O)Nc1ccc(C)cc1 0.134%
CCCCN(CC)S(=O)(=O)c1ccc(C(=O)Nc2nnc(COC)o2)cc1 3.36%
O=C(NCc1cccc(Cl)c1)c1ccc2c(c1)OCO2 2.71%
Cc1cc(C)nc(NC(N)=NC(C)c2ccccc2)n1 (stereo not drawn) -7.76%
CCn1c(O)c(N=NC2=NC(=O)CS2)c2ccccc21 0.856%
O=C(CCSCc1ccccc1F)NCCc1ccccc1 9.82%
Cc1noc(C)c1S(=O)(=O)N(C)C[C@H]1Oc2c(NC(=O)Nc3ccc(C(F)(F)F)cc3)cccc2C(=O)N([C@H](C)CO)C[C@@H]1C -5.65%
Cc1ccc(C(=O)N2CCN(c3ccc(Cl)cc3)CC2)cc1 1.79%
COc1cccc(NC(=O)CCN2C(=O)C3CC=CCC3C2=O)c1 (stereo not drawn) -8.52%
NC(=O)Cn1nc([N+](=O)[O-])nc1Oc1ccccc1F -7.81%
S=C(NCc1ccco1)Nc1cccc(Cl)c1 -6.24%
O=C(NCc1ccccc1)c1ccc2c(c1)OCCO2 1.89%
Cc1noc(C)c1NC(=O)Nc1cccc2c1O[C@H](CN(C)C(=O)Nc1ccc3c(c1)OCO3)[C@@H](C)CN([C@H](C)CO)C2=O 12.1%
Cc1[nH]n(-c2ccccc2)c(=O)c1N=Nc1nccs1 -6.11%
CCOC(=O)N1CCc2c(sc3nc4n(c(=O)c23)N=C(C)CS4)C1 -0.154%
COc1ccc(CN(Cc2nc3ccccc3c(=O)[nH]2)C(=O)NC2CCCCC2)cc1 -0.777%
NC(=O)C1CCN(C(=O)c2ccc(Oc3cc(Cl)cc(Cl)c3)o2)CC1 -2.91%
COc1ccccc1-n1cnnc1SCC(=O)Nc1ncc(Cl)cc1Cl -7.89% [at 1.6 µM]
O=[N+]([O-])c1cc(Cl)ccc1Nc1ccccc1 2.42%
COc1ccccc1NC(=O)c1cccs1 -1.1% [at 1.6 µM]
COc1ccccc1NC(=O)COC(=O)/C=C/c1cccs1 6.16%
O=C(COC(=O)c1ccc(O)cc1)Nc1ccc(Cl)cc1 0.856%
CC(=O)Nc1ccc(NC(=O)C2CCN(C(=O)c3cccs3)CC2)cc1 -11.3%
O=C(NCC1CCCO1)C(c1ccc(F)cc1)N(CCCN1CCOCC1)C(=O)c1ccc(-c2ccccc2)[nH]1 (stereo not drawn) 10.5%
COCCn1c(C(C)C)nc2sc3ccccc3c(=O)c2c1=O 5.81%
COC(=O)CNS(=O)(=O)c1ccc(C)cc1 2.24%
COC(=O)[C@]1(C)N[C@H](CN(C)C(=O)Nc2ccc(C)cc2)[C@@H]2C(=O)N(Cc3ccccc3)C(=O)[C@@H]21 3.23%
